Inconclusive results are not listed. A call without a number means that no potency is given here. Unmarked numbers belong to inactive results. Active and inactive are the calls of the source. Calls come from the whole dose curve; as a rule, active = well fitted curve in the direction sought with a large enough effect in the repeat runs; inconclusive = weak or mixed curves; inactive = no such curve, though single readings can be large; an effect the other way counts as inactive or inconclusive.
What was measured:
[1] = molecular target: Cytochrome P450 2C19 (Homo sapiens) (UniProt P33261); test: Cytochrome P450 Family 2 Subfamily C Member 19 (CYP2C19) small molecule antagonists: luciferase reporter qHTS assay (AID 1671197); conditions: P450-Glo CYP2C19 enzyme, luciferin luminescence, 1 h; series mostly up to 115 µM; note: nearly all actives have a fitted effect of over 65% in size
Chain of Cytochrome P450 2C19 (Homo sapiens) (P33261 whole entry, looked up): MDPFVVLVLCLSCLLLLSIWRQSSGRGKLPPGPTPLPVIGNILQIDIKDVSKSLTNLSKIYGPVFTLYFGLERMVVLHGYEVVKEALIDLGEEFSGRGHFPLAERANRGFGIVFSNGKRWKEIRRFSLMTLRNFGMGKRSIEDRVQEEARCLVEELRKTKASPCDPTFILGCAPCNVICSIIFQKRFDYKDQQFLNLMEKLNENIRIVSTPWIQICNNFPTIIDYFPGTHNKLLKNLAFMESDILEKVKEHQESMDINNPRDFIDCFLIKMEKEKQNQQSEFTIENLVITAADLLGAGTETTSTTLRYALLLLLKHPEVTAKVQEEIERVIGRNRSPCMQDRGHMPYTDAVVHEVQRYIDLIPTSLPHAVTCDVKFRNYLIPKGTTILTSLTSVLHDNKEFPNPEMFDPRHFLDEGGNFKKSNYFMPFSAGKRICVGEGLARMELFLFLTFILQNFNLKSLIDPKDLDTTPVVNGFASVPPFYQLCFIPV
In short: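 Relative luminescence units recorded 20 min after the detection reagent stopped a 1 h, 37C CYP2C19 reaction on proluciferin substrate, which was started by NADPH regeneration following 10 min room-temperature compound preincubation; ketoconazole positive control.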

[2] = molecular target: Cytochrome P450 2C9 (Homo sapiens) (UniProt P11712); test: Cytochrome P450 Family 2 Subfamily C Member 9 (CYP2C9) small molecule antagonists: luciferase reporter qHTS assay (AID 1671198); conditions: P450-Glo CYP2C9 enzyme assay, luciferin luminescence; series mostly up to 115 µM; note: nearly all actives have a fitted effect of over 50% in size
Chain of Cytochrome P450 2C9 (Homo sapiens) (P11712 whole entry, looked up): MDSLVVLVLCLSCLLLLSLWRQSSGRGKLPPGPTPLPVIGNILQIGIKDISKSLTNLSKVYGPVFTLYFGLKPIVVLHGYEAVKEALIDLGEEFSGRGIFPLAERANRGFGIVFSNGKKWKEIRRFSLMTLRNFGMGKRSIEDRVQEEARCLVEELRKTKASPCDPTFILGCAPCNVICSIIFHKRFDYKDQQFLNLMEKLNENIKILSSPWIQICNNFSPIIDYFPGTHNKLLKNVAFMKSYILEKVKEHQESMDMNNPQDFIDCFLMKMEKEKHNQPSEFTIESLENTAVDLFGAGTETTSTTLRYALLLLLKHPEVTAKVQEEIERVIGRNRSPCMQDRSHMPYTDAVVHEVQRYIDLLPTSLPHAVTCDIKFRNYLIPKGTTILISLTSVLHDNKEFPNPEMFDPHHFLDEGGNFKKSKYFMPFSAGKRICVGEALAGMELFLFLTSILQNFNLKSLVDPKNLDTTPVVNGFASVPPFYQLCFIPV
In short: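 P450-Glo proluciferin substrate with CYP2C9 enzyme; 10 min RT preincubation, then NADPH regeneration 1 h at 37C; luciferin detection reagent 20 min RT, luminescence in relative luminescence units.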

[3] = molecular target: Cytochrome P450 1A2 (Homo sapiens) (UniProt P05177); test: Cytochrome P450 Family 1 Subfamily A Member 2 (CYP1A2) small molecule antagonists: luciferase reporter qHTS assay (AID 1671199); conditions: P450-Glo CYP1A2 enzyme, luciferin luminescence, 1 h; series mostly up to 115 µM; note: nearly all actives have a fitted effect of over 50% in size
Chain of Cytochrome P450 1A2 (Homo sapiens) (P05177 whole entry, looked up): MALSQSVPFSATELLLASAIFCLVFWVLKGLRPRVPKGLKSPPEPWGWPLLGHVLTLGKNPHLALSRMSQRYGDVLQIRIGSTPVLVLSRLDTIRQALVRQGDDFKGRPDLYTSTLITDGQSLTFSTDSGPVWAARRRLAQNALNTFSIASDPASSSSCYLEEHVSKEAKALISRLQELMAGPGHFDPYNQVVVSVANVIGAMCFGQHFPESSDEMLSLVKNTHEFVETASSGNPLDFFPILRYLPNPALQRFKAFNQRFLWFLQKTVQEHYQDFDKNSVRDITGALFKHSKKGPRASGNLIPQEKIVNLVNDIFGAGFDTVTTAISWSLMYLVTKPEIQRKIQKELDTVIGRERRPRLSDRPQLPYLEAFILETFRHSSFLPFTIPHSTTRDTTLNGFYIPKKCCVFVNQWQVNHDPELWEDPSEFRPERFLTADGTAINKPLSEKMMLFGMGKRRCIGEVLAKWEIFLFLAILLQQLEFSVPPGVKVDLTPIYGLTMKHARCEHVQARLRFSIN
In short: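 Signal from luciferin formed by CYP1A2 from a proluciferin substrate is read as luminescence, expressed in relative luminescence units. Compounds sit with enzyme 10 min, NADPH-driven reaction runs 1 h, all at room temperature.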

[4] = molecular target: Voltage-gated inwardly rectifying potassium channel KCNH2 (Homo sapiens) (UniProt Q12809); test: Human Ether-a-go-go-Related Gene (hERG) channel small molecule antagonists: fluorescence cell-based qHTS assay (AID 1671200); conditions: hERG-U2OS cells, FluxOR thallium flux fluorescence; series mostly up to 76.8 µM; note: nearly all actives have a fitted effect of over 50% in size;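 for activity change, negative = inhibition: hERG-expressing U2OS cells given a thallium stimulus after FluxOR II dye loading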
Chain of Voltage-gated inwardly rectifying potassium channel KCNH2 (Homo sapiens) (Q12809 whole entry, looked up): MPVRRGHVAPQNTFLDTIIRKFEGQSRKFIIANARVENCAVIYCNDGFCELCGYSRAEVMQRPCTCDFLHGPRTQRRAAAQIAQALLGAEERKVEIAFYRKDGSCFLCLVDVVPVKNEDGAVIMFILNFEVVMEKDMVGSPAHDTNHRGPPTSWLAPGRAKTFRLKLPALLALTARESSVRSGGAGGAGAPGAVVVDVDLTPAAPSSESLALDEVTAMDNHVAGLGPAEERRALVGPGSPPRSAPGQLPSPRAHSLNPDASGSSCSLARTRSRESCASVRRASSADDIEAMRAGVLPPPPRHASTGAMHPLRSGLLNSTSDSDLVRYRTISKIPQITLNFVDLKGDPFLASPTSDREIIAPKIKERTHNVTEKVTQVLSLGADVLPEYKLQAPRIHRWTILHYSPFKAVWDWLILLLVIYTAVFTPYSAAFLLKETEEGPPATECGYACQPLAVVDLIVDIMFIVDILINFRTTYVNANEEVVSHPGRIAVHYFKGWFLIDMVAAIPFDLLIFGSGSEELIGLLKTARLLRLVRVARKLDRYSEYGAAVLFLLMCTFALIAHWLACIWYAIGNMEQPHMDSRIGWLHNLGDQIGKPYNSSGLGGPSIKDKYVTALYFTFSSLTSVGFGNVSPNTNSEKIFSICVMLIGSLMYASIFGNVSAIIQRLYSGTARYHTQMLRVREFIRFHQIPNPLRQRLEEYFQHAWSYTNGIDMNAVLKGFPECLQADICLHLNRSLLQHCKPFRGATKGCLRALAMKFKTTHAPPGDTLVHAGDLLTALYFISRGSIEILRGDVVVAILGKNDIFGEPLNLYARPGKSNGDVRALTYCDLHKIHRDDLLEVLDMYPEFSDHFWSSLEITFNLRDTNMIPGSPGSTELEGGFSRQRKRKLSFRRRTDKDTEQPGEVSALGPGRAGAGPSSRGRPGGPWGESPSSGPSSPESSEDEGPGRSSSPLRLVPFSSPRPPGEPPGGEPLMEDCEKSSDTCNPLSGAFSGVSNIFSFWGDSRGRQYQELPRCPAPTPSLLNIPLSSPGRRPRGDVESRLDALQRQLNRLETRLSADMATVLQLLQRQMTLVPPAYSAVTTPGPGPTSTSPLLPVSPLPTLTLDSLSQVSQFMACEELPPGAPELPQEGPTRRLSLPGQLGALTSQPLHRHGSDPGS
In short: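 Read-out: thallium influx as a surrogate for potassium, tracked as fluorescence (480 nm ex/540 nm em) every second for 2 min after Stimulus Buffer addition in dye-loaded hERG-U2OS cells.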

[5] = molecular target: Cytochrome P450 3A4 (Homo sapiens) (UniProt P08684); test: Cytochrome P450 Family 3 Subfamily A Member 4 (CYP3A4) small molecule antagonists: luciferase reporter qHTS assay (AID 1671201); conditions: P450-Glo CYP3A4 enzyme, luciferin luminescence, 1 h; series mostly up to 115 µM; note: nearly all actives have a fitted effect of over 50% in size
Chain of Cytochrome P450 3A4 (Homo sapiens) (P08684 whole entry, looked up): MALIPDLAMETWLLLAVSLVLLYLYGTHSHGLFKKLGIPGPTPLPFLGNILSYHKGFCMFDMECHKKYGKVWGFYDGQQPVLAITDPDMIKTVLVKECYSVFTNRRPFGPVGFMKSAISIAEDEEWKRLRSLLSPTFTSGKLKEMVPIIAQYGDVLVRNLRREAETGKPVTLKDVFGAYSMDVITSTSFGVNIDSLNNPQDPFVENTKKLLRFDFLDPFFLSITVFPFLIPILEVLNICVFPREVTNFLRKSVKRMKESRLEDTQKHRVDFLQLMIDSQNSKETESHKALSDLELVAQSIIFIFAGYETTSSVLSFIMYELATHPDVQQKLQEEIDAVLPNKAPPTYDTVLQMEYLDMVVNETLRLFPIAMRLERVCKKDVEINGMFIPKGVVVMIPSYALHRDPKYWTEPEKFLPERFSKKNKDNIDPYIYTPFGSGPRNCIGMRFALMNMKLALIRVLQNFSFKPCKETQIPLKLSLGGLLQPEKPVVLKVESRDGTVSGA
In short: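 Luminescent readout (RLU) proportional to CYP3A4 activity, from luciferin generated off a proluciferin substrate. Enzyme–substrate mix plus compound 10 min at room temp, NADPH regeneration 1 h, detection reagent 20 min.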
Potency is the fitted concentration of half-maximal effect.

| Compound | Potency [1] | Potency [2] | Potency [3] | Potency [4] | Potency [5] | activity change, negative = inhibition [3] | activity change, negative = inhibition [4] |
| --- | --- | --- | --- | --- | --- | --- | --- |
| CC(C)OC(=O)c1ccccc1C(=O)OC(C)C | 79.6 µM (active) | 39.9 µM (active) | 3.56 µM (active) | inactive | inactive | – | – |
| O=[N+]([O-])C1(Br)COCOC1 | 15.9 µM (active) | 7.1 µM (active) | 15.9 µM (active) | 54.9 µM (active) | – | – | – |
| CCN(CC)CCOc1ccccc1C(=O)CCc1ccccc1 | inactive | inactive | 7.76 µM (active) | 3.38 µM (active) | – | – | – |
| Nc1ccc(S(=O)(=O)NCc2ccccc2)cc1 | 2.19 µM (active) | inactive | inactive | inactive | – | – | – |
| Nc1cccc2c(N)cccc12 | 7.96 µM (active) | 9.2 µM (active) | 3.72 µM (active) | inactive | – | – | – |
| CC(C)C(O)C(C)(C)CO (stereo not drawn) | 41.2 µM (active) | 65.3 µM (active) | 65.3 µM (active) | inactive | – | – | – |
| ClC1=C(Cl)C1(Cl)Cl | inactive | inactive | inactive | inactive | inactive | – | – |
| CCOC(=O)c1c(N)sc2c1CCN(Cc1ccccc1)C2 | 0.871 µM (active) | 3.47 µM (active) | 15.5 µM (active) | – | – | – | – |
| COc1ccc(-c2cc(=S)ss2)cc1 | 9.77 µM (active) | 12.3 µM (active) | 0.911 µM (active) | inactive | – | – | – |
| Cc1ccc2nc(N)[nH]c(=O)c2c1Sc1ccncc1 | 1.55 µM (active) | 5.49 µM (active) | 2.88 µM (active) | inactive | – | – | – |
| CC(C)COC(=O)COc1cc(Cl)c(Cl)cc1Cl | 8.91 µM (active) | 35.5 µM (active) | 31.6 µM (active) | – | – | – | – |
| CC(=O)NNC(C)=O | inactive | inactive | inactive | inactive | inactive | – | – |
| COc1cc(NCc2ccc3nc(N)nc(N)c3c2C)cc(OC)c1OC | 9.77 µM (active) | 15.5 µM (active) | 7.76 µM (active) | inactive | – | – | – |
| CC[C@H]1OC(=O)[C@H](C)[C@@H](O[C@H]2C[C@@](C)(OC)[C@@H](O)[C@H](C)O2)[C@H](C)[C@@H](O[C@@H]2O[C@H](C)C[C@H](N(C)C)[C@H]2O)[C@](C)(O)C[C@@H](C)CN(C)[C@H](C)[C@@H](O)[C@]1(C)O | inactive | inactive | inactive | inactive | – | – | – |
| Nc1ccc(F)cc1 | inactive | inactive | inactive | inactive | inactive | – | – |
| Cc1cc(CCC(=O)OCCOCCOCCOC(=O)CCc2cc(C)c(O)c(C(C)(C)C)c2)cc(C(C)(C)C)c1O | 2.76 µM (active) | 0.617 µM (active) | inactive | inactive | 2.46 µM (active) | – | – |

| Compound | Potency [1] | Potency [2] | Potency [3] | Potency [4] | Potency [5] | activity change, negative = inhibition [3] | activity change, negative = inhibition [4] |
| --- | --- | --- | --- | --- | --- | --- | --- |
| N[C@@H](Cc1cc(I)c(O)c(I)c1)C(=O)O | inactive | 38.9 µM (active) | inactive | inactive | inactive | – | – |
| CC1=C2[C@@H]([C@H](C)CC[C@H]2/C=C(\C)C(=O)O)[C@H](O)C1 | inactive | inactive | inactive | inactive | inactive | – | – |
| CC(C)(C)C(O)/C=C/c1ccc2c(c1)OCO2 (stereo not drawn) | 3.89 µM (active) | 3.89 µM (active) | 5.75 µM (active) | inactive | – | – | – |
| CC(CCc1ccc(O)cc1)NCCc1ccc(O)c(O)c1 (stereo not drawn) | inactive | inactive | inactive | 13.4 µM (active) | inactive | – | – |
| C=C(C)C(=O)OCCC(F)(F)C(F)(F)C(F)(F)C(F)(F)C(F)(F)C(F)(F)F | inactive | inactive | inactive | inactive | inactive | – | – |
| c1ccc2sc(SSc3nc4ccccc4s3)nc2c1 | 4.77 µM (active) | 9.52 µM (active) | – | – | – | -16.1% [at 23.6 µM] | 5.4% [at 15.8 µM] |
| CCCc1nc2c(C)cc(-c3nc4ccccc4n3C)cc2n1Cc1ccc(-c2ccccc2C(=O)O)cc1 | 7.76 µM (active) | 7.76 µM (active) | inactive | inactive | – | – | – |
| CCCCCc1ccco1 | 32.8 µM (active) | 26 µM (active) | 36.8 µM (active) | inactive | 23.2 µM (active) | – | – |
| Cc1cc(CCCOc2c(C)cc(-c3noc(C(F)(F)F)n3)cc2C)on1 | 21.9 µM (active) | 8.71 µM (active) | – | – | – | – | – |
| COc1ccc(/C=C/C(=O)c2ccc(OC)cc2OC)cc1 | 3.89 µM (active) | 6.92 µM (active) | 4.56 µM (active) | inactive | – | – | – |
| CCN(CC)C(=O)/C(C#N)=C/c1cc(O)c(O)c([N+](=O)[O-])c1 | inactive | 0.195 µM (active) | inactive | inactive | inactive | – | – |
| CN1CCCN(C(c2ccccc2)c2ccc(Cl)cc2)CC1 (stereo not drawn) | inactive | inactive | inactive | 1.9 µM (active) | – | – | – |
| Oc1cccc2[nH]ccc12 | inactive | 15.5 µM (active) | inactive | inactive | inactive | – | – |
| Cc1c[nH]c2ccccc12 | inactive | inactive | 14.4 µM (active) | inactive | inactive | – | – |
| O=C1[C@@H]2[C@H]3CC[C@H](C3)[C@@H]2C(=O)N1CCCCN1CCN(c2ncccn2)CC1 | inactive | inactive | inactive | inactive | – | – | – |

— PubChem BioAssay (Tox21)
